Data on 64 compounds can be found in the antibiotic and cytotoxicity screens of Wong et al. (2023).

About 1,500 (3.8%) of roughly 39,000 compounds were called active. The sample as a whole holds a higher share of actives than the screen did.

The test system of this assay is HSkMC (human skeletal muscle cells). Put plainly: cytotoxicity call (relative viability < 0.9). Particulars: 10 µM.
`C[C@@H]1CN([C@H](C)CO)C(=O)c2cc(NC(=O)Nc3ccccc3)ccc2O[C@@H](C)CCCCO[C@H]1CN(C)Cc1ccncc1`: the cytotoxicity call was “inactive”.
As to `CCCN(C)C[C@H]1OCCCC[C@H](C)Oc2ccc(NC(=O)NC3CCCCC3)cc2C(=O)N([C@@H](C)CO)C[C@H]1C`, the cytotoxicity call was “inactive”.
With `C[C@H]1CN([C@@H](C)CO)C(=O)c2cc(NC(=O)Nc3ccc(C(F)(F)F)cc3)ccc2O[C@@H]1CN(C)CC1CCCCC1`, the cytotoxicity call is “inactive”.
With `C[C@H](CO)N1C[C@H](C)[C@H](CN(C)S(=O)(=O)c2cn(C)cn2)Oc2ccc(NC(=O)CCCN(C)C)cc2C1=O`, the cytotoxicity call is “inactive”.
With `CN1C(=O)c2cc(NC(=O)c3cnccn3)ccc2OC[C@@H]2O[C@H](CC(=O)N[C@H]3CCN(Cc4ccccc4)C3)CC[C@@H]21` the entry was “inactive”.
Turning to `CO[C@H]1/C=C\O[C@@]2(C)Oc3c(C)c(O)c4c(O)c(c(/C=N/N=C/N5CCCCC5)c(O)c4c3C2=O)NC(=O)/C(C)=C\C=C/[C@H](C)[C@H](O)[C@@H](C)[C@@H](O)[C@@H](C)[C@H](OC(C)=O)[C@@H]1C`, the cytotoxicity call is “active”.
In the case of `COc1ccc(NC(=O)N(C)C[C@@H]2OCCCC[C@H](C)Oc3ccc(NC(=O)Cc4ccccc4)cc3C(=O)N([C@H](C)CO)C[C@@H]2C)cc1`, the cytotoxicity call was “inactive”.
With `NS(=O)(=O)c1ccccc1`, the cytotoxicity call was “inactive”.
In the case of `COc1ccc(NC(=O)Nc2ccc3c(c2)CC(=O)N([C@H](C)CO)C[C@@H](C)[C@@H](CN(C)Cc2ccc(C(F)(F)F)cc2)O3)cc1`, the cytotoxicity call was “active”.
As to `[N-]=[N+]=Nc1ccccc1[C@H]1OC(c2ccc(OCCCO)cc2)=N[C@@]1(CCS(=O)(=O)c1ccccc1)C(=O)N1CCCCC1`, the cytotoxicity call is “inactive”.
Turning to `O=C(CS)NCCCCCNC(=O)[C@@H]1C[C@@H]2C(=O)N[C@@H](Cc3ccccc3)C(=O)N2[C@@H]1c1ccc(O)cc1`, the cytotoxicity call is “inactive”.
In the case of `C[C@@H]1CCCCO[C@@H](CN(C)Cc2ccccc2)[C@@H](C)CN([C@@H](C)CO)C(=O)c2cc(NC(=O)CCC(F)(F)F)ccc2O1`, the cytotoxicity call was “inactive”.
Take `C[C@@H]1CCCCO[C@@H](CN(C)Cc2ccc3c(c2)OCO3)[C@@H](C)CN([C@H](C)CO)C(=O)c2cc(NC(=O)Nc3cccc4ccccc34)ccc2O1`: the cytotoxicity call was “inactive”.
On to `C[C@@H]1CN([C@H](C)CO)C(=O)c2cc(NS(=O)(=O)c3cccs3)ccc2O[C@@H]1CN(C)CC1CC1`, for which the cytotoxicity call was “inactive”.
On to `C[C@@H]1CN([C@H](C)CO)C(=O)Cc2cc(NS(C)(=O)=O)ccc2O[C@@H]1CN(C)S(=O)(=O)c1ccc(F)cc1`, for which the cytotoxicity call is “inactive”.
With `C[C@H]1CN([C@@H](C)CO)C(=O)c2cc(NC(=O)Cn3cnnn3)ccc2O[C@H]1CN(C)C(=O)Nc1ccccc1`, the cytotoxicity call is “inactive”.
With `C[C@H](CO)N1C[C@H](C)[C@H](CN(C)S(=O)(=O)c2ccccc2)Oc2ccc(NC(=O)CCC(F)(F)F)cc2CC1=O`, the cytotoxicity call was “inactive”.
The same measure for `C[C@@H]1O[C@@H](O[C@@H]2[C@@H](O)[C@@H](O[C@@H]3O[C@@H](CO)[C@H](O)[C@H]3O)[C@H](OC(=O)[C@]34CCC(C)(C)C[C@H]3C3=CC[C@H]5[C@@]6(C)C[C@H](O)[C@H](O[C@@H]7O[C@@H](C)[C@H](O)[C@@H](O[C@@H]8OC[C@@H](O)[C@H](O)[C@H]8O[C@@H]8O[C@H](CO)[C@@H](O)[C@H](O)[C@H]8O)[C@H]7O)[C@@](C)(CO)[C@@H]6CC[C@@]5(C)[C@]3(C)C[C@H]4O)O[C@H]2C)[C@H](O)[C@H](O)[C@H]1O`: “inactive”; for `C[C@@H]1CN([C@H](C)CO)C(=O)c2cccc(NC(=O)Nc3ccccc3)c2O[C@@H]1CN(C)Cc1ccc(Cl)c(Cl)c1`: “inactive”.
As to `C=CC(=O)N[C@@H]1c2ccccc2C[C@@H]1O`, the cytotoxicity call is “inactive”.
For the compound `O=C(C[C@H]1CC[C@H](NS(=O)(=O)c2ccc(F)cc2)[C@H](CO)O1)N1CCC(Cc2ccccc2)CC1`, the cytotoxicity call was “inactive”.
Regarding `C[C@@H]1CN([C@@H](C)CO)C(=O)c2cc(NC(=O)NC3CCCCC3)ccc2O[C@@H]1CN(C)Cc1ccc(-c2ccccc2)cc1`, the cytotoxicity call is “active”.
Take `Cc1ccccc1S(=O)(=O)N1C[C@H](O)COC[C@@H]2O[C@H](CC(=O)NCc3ccccc3Cl)CC[C@H]21`: the cytotoxicity call is “inactive”.
Take `CCNC(=O)c1cc2c(c(-c3cccc(-c4cc5ccccc5o4)c3)n1)[C@@H](CCO)N(C(=O)NC(C)C)C2`: the cytotoxicity call was “inactive”.
On to `C[C@@H]1CN([C@H](C)CO)C(=O)c2cc(NC(=O)Nc3ccc(F)cc3)ccc2O[C@@H](C)CCCCO[C@H]1CN(C)Cc1ccccc1`, for which the cytotoxicity call was “active”.
In the case of `C=CCC[C@H](Cc1ccc(F)cc1)C(=O)OC[C@H]1CCCN1C(=O)[C@H](CC=C)CC(=O)N(CCO)Cc1ccccc1`, the cytotoxicity call is “inactive”.
With `COc1ccc(NC(=O)N(C)C[C@@H]2Oc3ncc(C#C[C@H](C)O)cc3C(=O)N([C@H](C)CO)C[C@@H]2C)cc1`, the cytotoxicity call was “inactive”.
Consider `COc1ccc2c3c([nH]c2c1)[C@@H](CO)N(C[C@]13CCN(CC1)C(=O)Nc1ccccc1)C(=O)Nc1ccc(cc1)F`, for which the cytotoxicity call was “inactive”.
The same measure for `O=C(C[C@H]1CC[C@@H](NC(=O)Cc2ccccn2)[C@@H](CO)O1)NCCCN1CCOCC1`: “inactive”; for `C[C@@H]1CN([C@H](C)CO)S(=O)(=O)c2ccc(/C=C/c3ccccc3)cc2O[C@H]1CN(C)C(=O)Nc1cc(F)ccc1F`: “active”.
Consider `C[C@@H]1CN([C@H](C)CO)C(=O)c2c(c3ccccc3n2C)-c2ccccc2CO[C@@H]1CN(C)Cc1ccc(C(F)(F)F)cc1`, for which the cytotoxicity call is “active”.
The same measure for `C[C@H]1CN([C@@H](C)CO)C(=O)c2cc(NC(=O)Cc3cn(C)c4ccccc34)ccc2O[C@@H]1CN(C)S(C)(=O)=O`: “inactive”; for `Cc1ccc(S(=O)(=O)Nc2ccc3c(c2)C(=O)N([C@@H](C)CO)C[C@H](C)[C@H](CN(C)Cc2ccccc2)OCCCC[C@@H](C)O3)cc1`: “inactive”; for `C=CCN1C(=O)[C@@]2(O[C@@H](CCn3cc([C@H](O)c4ccccc4)nn3)[C@H]([Si](C)(C)c3ccc(OC)cc3)[C@H]2C)c2cc(N3C(=O)c4cccc5cccc3c45)ccc21`: “inactive”.
Turning to `O=C(NCCN1CCCC1)[C@H]1[C@H](CO)[C@H]2Cn3c(cccc3=O)[C@H]2N1C(=O)c1ccccc1`, the cytotoxicity call was “inactive”.
The same measure for `COc1ccc(NC(=O)N2C[C@H](O)COC[C@H]3O[C@@H](CC(=O)NCc4ccccc4OC)CC[C@@H]32)cc1`: “inactive”; for `C[C@H](CO)N1C[C@H](C)[C@@H](CN(C)Cc2ccc(Oc3ccccc3)cc2)Oc2ccc(NC(=O)Nc3cccc4ccccc34)cc2C1=O`: “inactive”; for `C[C@H]1CN([C@@H](C)CO)C(=O)c2cccc(NC(=O)C3CCCCC3)c2O[C@H]1CN(C)Cc1ccc(Oc2ccccc2)cc1`: “inactive”.
The same measure for `C[C@H]1CCCCO[C@H](CN(C)C(=O)Nc2cccc3ccccc23)[C@@H](C)CN([C@@H](C)CO)C(=O)c2cc(NC(=O)c3ccncc3)ccc2O1`: “inactive”; for `Cc1noc(C)c1NC(=O)Nc1cccc2c1O[C@@H](CN(C)C(=O)NC(C)C)[C@@H](C)CN([C@@H](C)CO)C2=O`: “inactive”; for `COC1C=COC2(C)Oc3c(C)c(O)c4c(O)c(c5c(nc6cc(C)ccn65)c4c3C2=O)NC(=O)C(C)=CC=CC(C)C(O)C(C)C(O)C(C)C(OC(C)=O)C1C` (centres undefined): “inactive”.
The same measure for `Cc1ccc(Nc2ncc3c(n2)N(C)C(=O)N(c2cc(NC(=O)c4cccc(C(F)(F)F)c4)ccc2C)C3)cn1`: “active”; for `COc1cccc(S(=O)(=O)Nc2ccc3c(c2)[C@H]2C[C@@H](CC(=O)NCCc4ccccc4)O[C@H](CO)[C@H]2O3)c1`: “active”; for `NNCCc1ccccc1`: “inactive”.
As to `O=C(C[C@H]1C=C[C@H](NS(=O)(=O)c2ccc(F)cc2)[C@@H](CO)O1)NCCN1CCCCC1`, the cytotoxicity call was “inactive”.
The same measure for `COc1ccc(S(=O)(=O)N(C)C[C@@H]2OCc3cn(nn3)CCCC(=O)N([C@@H](C)CO)C[C@H]2C)cc1`: “inactive”.
Take `C[C@H](CO)N1C[C@H](C)[C@@H](CN(C)Cc2ccc3c(c2)OCO3)Oc2ccc(NC(=O)Nc3ccc(C(F)(F)F)cc3)cc2CC1=O`: the cytotoxicity call is “active”.
Consider `O=C(CCCCCCC(=O)Nc1ccc([C@H]2O[C@@H](CN3CCCCCCC3)C[C@H](c3ccccc3)O2)cc1)NO`, for which the cytotoxicity call is “inactive”.
On to `O=C(C[C@@H]1C[C@H]2c3cc(NC(=O)c4ccc5c(c4)OCO5)ccc3O[C@H]2[C@@H](CO)O1)NCc1ccc(Oc2ccccc2)cc1`, for which the cytotoxicity call is “inactive”.
Take `COc1ccc(S(=O)(=O)Nc2ccc3c(c2)C(=O)N([C@H](C)CO)C[C@H](C)[C@@H](CN(C)C(=O)Nc2c(C)noc2C)OCCCC[C@H](C)O3)cc1`: the cytotoxicity call was “inactive”.
Take `C[C@H]1CN([C@@H](C)CO)C(=O)c2cc(NC(=O)Nc3ccc(C(F)(F)F)cc3)ccc2O[C@H]1CN(C)Cc1ccc(-c2ccccc2)cc1`: the cytotoxicity call was “active”.
Take `CO[C@@H]1[C@@H](O[C@@H]2O[C@H](C)[C@@H](O[C@H]3C[C@@](C)(O)[C@@H](OC(=O)CC(C)C)[C@H](C)O3)[C@H](N(C)C)[C@H]2O)[C@@H](CC=O)C[C@@H](C)[C@@H](O)/C=C\C=C/C[C@@H](C)OC(=O)C[C@H]1OC(C)=O`: the cytotoxicity call was “inactive”.
Regarding `OCc1ncc[nH]1`, the cytotoxicity call is “inactive”.
On to `C[C@@H]1CN([C@H](C)CO)C(=O)Cc2cc(NC(=O)Nc3ccccc3)ccc2O[C@H]1CN(C)S(=O)(=O)c1cn(C)cn1`, for which the cytotoxicity call is “inactive”.
Take `C[C@@H]1CN([C@H](C)CO)C(=O)c2cc(NC(=O)Cn3cnnn3)ccc2O[C@H]1CN(C)Cc1ccc(-c2ccccc2)cc1`: the cytotoxicity call was “inactive”.
The same measure for `C/C=C/c1ccc2c(c1)O[C@H](CN(C)Cc1ccc(C(=O)O)cc1)[C@H](C)CN([C@@H](C)CO)S2(=O)=O`: “inactive”; for `S=C(c1cccs1)N1CCCC1`: “inactive”; for `C[C@@H]1CCCCO[C@H](CN(C)CC2CCCCC2)[C@@H](C)CN([C@H](C)CO)C(=O)c2cc(NC(=O)Nc3cccc4ccccc34)ccc2O1`: “active”.
Take `C[C@@H]1CN([C@H](C)CO)C(=O)c2cc(C#Cc3ccccc3F)cnc2O[C@H]1CN(C)S(=O)(=O)c1ccccc1F`: the cytotoxicity call is “inactive”.
Take `C[C@H]1CCCCO[C@@H](CN(C)C(=O)Nc2cccc3ccccc23)[C@@H](C)CN([C@@H](C)CO)C(=O)c2cc(NS(=O)(=O)c3cn(C)cn3)ccc2O1`: the cytotoxicity call is “active”.
For `C[C@H](CO)N1C[C@H](C)[C@H](CN(C)C(=O)Cc2ccccc2)OCCCC[C@H](C)Oc2ccc(NC(=O)Nc3ccc(C(F)(F)F)cc3)cc2C1=O`, the cytotoxicity call is “inactive”.
For the compound `O=C(NO)c1cn(-c2cccc(C(=O)N3CCC4(CC3)C(=O)NCN4c3ccccc3)c2)nn1`, the cytotoxicity call was “active”.
The same measure for `COc1ccc(NC(=O)Nc2ccc3c(c2)CC(=O)N([C@H](C)CO)C[C@@H](C)[C@@H](CN(C)Cc2ccc(Cl)c(Cl)c2)O3)cc1`: “active”; for `C[C@@H]1CCCCO[C@H](CN(C)C(=O)Nc2cccc3ccccc23)[C@@H](C)CN([C@@H](C)CO)C(=O)c2cc(NS(=O)(=O)c3cn(C)cn3)ccc2O1`: “inactive”.
